This passage reports growth inhibition results from PubChem BioAssay (NCI).

Compounds without any hit were thinned out: in the full panel of roughly 79,000, 15% have a hit. Values without a mark were called inactive. Calls of active or inactive are those of the source. Rule as the data show it: active = growth inhibition above about 70%; inactive = the rest. Where a SMILES comes first, the peptide text is derived from it. [ ]: non-standard residue; d: D form. ξ: configuration not given here. ξPhe(4-N(CH2CH2Cl)2) = NC(Cc1ccc(N(CCCl)CCCl)cc1)C(=O)O; Aad = N[CH](CCCC(=O)O)C(=O)O

A short description of assay [1]: NCI Yeast Anticancer Drug Screen. Data for the rad50 strain (AID 155).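 Also: 0% = growth of vehicle-only cultures of the same strain.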 The note with it: S. cerevisiae rad50 strain growth inhibition; at 50.0 µM; hits give high values. Put shortly: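 Growth of the mutant yeast was measured after compound exposure and referenced to vehicle-treated cultures.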
Assay [2] in a line: NCI Yeast Anticancer Drug Screen. Data for the mec2-1 strain (AID 157). The settings on record: S. cerevisiae mec2-1 strain, at 50.0 µM, hits give high values. The method in brief:
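Using mec2-1 yeast: add compound, measure growth, express inhibition versus vehicle-treated cultures.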

The nature of assay [3]: NCI Yeast Anticancer Drug Screen. Data for the sgs1 mgt1 strain (AID 161).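 Also: 0% = growth of cultures given vehicle only.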 The settings on record: S. cerevisiae sgs1 mgt1 strain, at 50.0 µM, hits give high values. The method in brief: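 This yeast growth screen uses a strain with defined DNA-repair lesions; compound-treated growth is compared with vehicle-treated growth.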
A short description of assay [4]: NCI Yeast Anticancer Drug Screen. Data for the cln2 rad14 strain (AID 165).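 Also: 0% = growth equal to vehicle treated cultures.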 The note with it: S. cerevisiae cln2 rad14 strain, at 50.0 µM, hits give high values. The method in brief: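 Yeast strain cln2 rad14, bearing defects in cell cycle control and DNA repair, serves as the test system; values reflect growth inhibition compared with vehicle.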
A short description of assay [5]: NCI Yeast Anticancer Drug Screen. Data for the bub3 strain (AID 167). The note with it: S. cerevisiae bub3 mutant strain, at 50.0 µM, hits give high values. The method in brief:
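Whole-cell yeast assay. The mutant strain was incubated with compounds, and growth inhibition was determined by comparison with vehicle-treated cells.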

Assay [6] can be described thus: NCI Yeast Anticancer Drug Screen. Data for the mlh1 rad18 strain (AID 175). The settings on record: S. cerevisiae mlh1 rad18 strain growth inhibition; at 50.0 µM; hits give high values. The method in brief:
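Steps: expose repair-defective yeast to compound; measure growth; express inhibition against vehicle-treated controls.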

`CCCCCCCCCSCP(=O)(OCC)OCC`: the growth inhibition in assay [1] is 99.5% (active); in assay [2], 99.8% (active); in assay [3], 99.7% (active); in assay [4] it was 98.9% (active); in assay [5], 99.5% (active); in assay [6], 99.7% (active).
`CCC(=O)OC1(c2ccccc2)CCN(CCC(=O)c2ccccc2)CC1`: the growth inhibition in assay [1] is 45.5%; in assay [2] it was 28.4%; in assay [3], 36.8%; in assay [4], 19.2%; in assay [5], 36.8%; in assay [6], 25.9%.
`Clc1ccc(-c2ccccc2)cc1Cl`: the growth inhibition was 12.9% in assay [1]; -12.5% in assay [2]; -8.85% in assay [3]; -0.8% in assay [4]; 14.6% in assay [5]; 1.9% in assay [6].
As to `O=C(c1ccc(Cl)cc1)N1CCOCC1`, the growth inhibition in assay [1] was -4.45%; in assay [2], -15.2%; in assay [3] it was -7.6%; in assay [4], -29.4%; in assay [5], -53%; in assay [6] it was -7.95%.
As for `COc1cc(C2c3cc4c(cc3OC(C)(O)C2C(C)=O)OCO4)cc(OC)c1OC` (stereo not given), the growth inhibition was -10.2% in assay [1]; -0.15% in assay [2]; 3.9% in assay [3]; -18.6% in assay [4]; -1.1% in assay [5]; -7.45% in assay [6].
Turning to `COc1cc(/C=C2\C(O)C3CCN2CC3)cc(OC)c1OC` (stereo not given), the growth inhibition was -9.25% in assay [1]; -2.15% in assay [2]; -5.6% in assay [3]; -8.65% in assay [4]; 9.1% in assay [5]; -6.8% in assay [6].
Take `CCOC(=O)C(Cc1ccc(N(CCCl)CCCl)cc1)NC(=O)C(CCC(=O)O)NC(=O)C(Cc1ccc(O)cc1)NC(=O)C(CCCC(=O)O)NC(=O)C(N)Cc1ccc(O)cc1` (stereo not given) (H-Y[Aad]YE[ξPhe(4-N(CH2CH2Cl)2)]-OEt; configuration not given here): the growth inhibition in assay [1] was 7.7%; in assay [2], 13.9%; in assay [3] it was -6.5%; in assay [4], 14.8%; in assay [5], 8.05%; in assay [6] it was 30.3%.
For the compound `N.N.N.N.N.N.[Br-].[Co+3]`, the growth inhibition is -0.9% in assay [1]; 7.7% in assay [2]; -34.2% in assay [3]; 6.3% in assay [4]; -1.2% in assay [5]; 22.6% in assay [6].
`CC[C@@H]1C[C@H]2CC3c4[nH]c5ccc(O)cc5c4CCN(C2)C31`: the growth inhibition in assay [1] is 3.4%; in assay [2], -24.4%; in assay [3], 23.6%; in assay [4], 5.35%; in assay [5], -1.45%; in assay [6], 5.6%.
As for `CC(C)(N)Cc1ccc(N)cc1`, the growth inhibition is 15.2% in assay [1]; -1.55% in assay [2]; 7.15% in assay [3]; 18.4% in assay [4]; 2.5% in assay [5]; 24.4% in assay [6].
Take `O=C(OCC1CCCN2CCCCC12)c1ccncc1` (stereo not given): the growth inhibition in assay [1] is 4.9%; in assay [2], 2.9%; in assay [3] it was 48.4%; in assay [4] it was 15.4%; in assay [5], 34.3%; in assay [6], 2.35%.
With `CC(=O)OCC1OC(n2ncc3c(N4CC4)ncnc32)C(OC(C)=O)C1OC(C)=O` (stereo not given), the growth inhibition in assay [1] is 7.7%; in assay [2] it was -12.6%; in assay [3], -21.3%; in assay [4] it was 6.65%; in assay [5], 1.45%; in assay [6] it was 4.25%.
For `CC(C)(C)Nc1ccccc1.[C-]#[O+].[C-]#[O+].[C-]#[O+].[Cr]`, the growth inhibition in assay [1] was -7.75%; in assay [2], -2.3%; in assay [3] it was -0.55%; in assay [4], 10.3%; in assay [5] it was 28.4%; in assay [6], 6.3%.
`CCCCOP(=O)(OCCCC)SCl`: the growth inhibition is -9.4% in assay [1]; 1.7% in assay [2]; 3.2% in assay [3]; 13.9% in assay [4]; -11.1% in assay [5]; 6% in assay [6].
As for `NNc1nncn1N`, the growth inhibition in assay [1] was -5.25%; in assay [2] it was -10.9%; in assay [3], -23.4%; in assay [4] it was 51.3%; in assay [5], -17.5%; in assay [6], -6.25%.
On to `CC(C)(C)N1OC1c1cccc(Cl)c1` (stereo not given), for which the growth inhibition in assay [1] is 29.6%; in assay [2], 29.4%; in assay [3], 10.8%; in assay [4], 11.9%; in assay [5] it was -2.85%; in assay [6], 36.5%.
For `CC(=O)CC(C)=O.CC(=O)CC(C)=O.[O]=[V]`, the growth inhibition is -60.2% in assay [1]; -58% in assay [2]; -57.8% in assay [3]; -153% in assay [4]; -54.6% in assay [5]; -53.2% in assay [6].
Consider `c1ccc(CC2NC(Cc3ccccc3)N3C(Cc4ccccc4)N23)cc1` (stereo not given), for which the growth inhibition in assay [1] was -2.65%; in assay [2] it was 1.9%; in assay [3] it was 0.9%; in assay [4], -6.25%; in assay [5] it was 9%; in assay [6], 3.45%.
Consider `CC1CCCCN1` (stereo not given), for which the growth inhibition was 5.35% in assay [1]; -1% in assay [2]; -9.85% in assay [3]; 10.2% in assay [4]; 13.5% in assay [5]; 2.85% in assay [6].
For `c1cc2c(cc1NC1=NCCO1)CCC2`, the growth inhibition in assay [1] is 3.65%; in assay [2] it was 4.65%; in assay [3], 2.75%; in assay [4] it was -31.6%; in assay [5], 8.6%; in assay [6], -0.65%.
